Measurements reported in the supplement of paper PMC8975748.
Where a name gives a salt, the structure may show the parent alone. ± gives the standard deviation of the averaged measurements.

Legend:
[1] = tested on: Saccharomyces cerevisiae BY4741 SeMeCo community; experiment: z-score of prototroph abundance vs DMSO median; higher = larger share of this subpopulation than in DMSO controls; details: 10 µM; 24 h; SM minimal medium; subpopulation (auxotrophy): Prototroph
Summary of the method: (§1)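 Scoring was based on each subpopulation's abundance, expressed as a z-score against the vehicle-well median. A Saccharomyces cerevisiae BY4741 community with four plasmids, each restoring one auxotrophy and encoding a distinct fluorescent protein, was pre-grown overnight to OD600 1.0, diluted to 0.3, and added at 70 µl to 384-well plates acoustically predosed with library drugs (10 µM final). It then grew 24 h in minimal SM medium before paraformaldehyde fixation and automated confocal microscopy, with single-auxotroph fluorescent strains setting thresholds and autofluorescence correction.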

[2] = tested on: Saccharomyces cerevisiae BY4741 SeMeCo community; experiment: z-score of subpopulation abundance vs DMSO median, subpopulation auxotrophic for M; higher = larger share of this subpopulation than in DMSO controls; details: 10 µM; 24 h; SM minimal medium; subpopulation (auxotrophy): M
Summary of the method: as §1

[3] = tested on: Saccharomyces cerevisiae BY4741 SeMeCo community; experiment: z-score of subpopulation abundance vs DMSO median, subpopulation auxotrophic for U; higher = larger share of this subpopulation than in DMSO controls; details: 10 µM; 24 h; SM minimal medium; subpopulation (auxotrophy): U
Summary of the method: as §1

[4] = tested on: Saccharomyces cerevisiae BY4741 SeMeCo community; experiment: z-score of subpopulation abundance vs DMSO median, subpopulation auxotrophic for H; higher = larger share of this subpopulation than in DMSO controls; details: 10 µM; 24 h; SM minimal medium; subpopulation (auxotrophy): H
Summary of the method: as §1

[5] = tested on: Saccharomyces cerevisiae BY4741 SeMeCo community; experiment: z-score of subpopulation abundance vs DMSO median, subpopulation auxotrophic for LU; higher = larger share of this subpopulation than in DMSO controls; details: 10 µM; 24 h; SM minimal medium; subpopulation (auxotrophy): LU
Summary of the method: as §1

[6] = tested on: Saccharomyces cerevisiae BY4741 SeMeCo community; experiment: z-score of subpopulation abundance vs DMSO median, subpopulation auxotrophic for LM; higher = larger share of this subpopulation than in DMSO controls; details: 10 µM; 24 h; SM minimal medium; subpopulation (auxotrophy): LM
Summary of the method: as §1

[7] = tested on: Saccharomyces cerevisiae BY4741 SeMeCo community; experiment: z-score of subpopulation abundance vs DMSO median, subpopulation auxotrophic for HM; higher = larger share of this subpopulation than in DMSO controls; details: 10 µM; 24 h; SM minimal medium; subpopulation (auxotrophy): HM
Summary of the method: as §1

[8] = tested on: Saccharomyces cerevisiae BY4741 SeMeCo community; experiment: z-score of subpopulation abundance vs DMSO median, subpopulation auxotrophic for HU; higher = larger share of this subpopulation than in DMSO controls; details: 10 µM; 24 h; SM minimal medium; subpopulation (auxotrophy): HU
Summary of the method: as §1

[9] = tested on: Saccharomyces cerevisiae BY4741 SeMeCo community; experiment: z-score of subpopulation abundance vs DMSO median, subpopulation auxotrophic for UM; higher = larger share of this subpopulation than in DMSO controls; details: 10 µM; 24 h; SM minimal medium; subpopulation (auxotrophy): UM
Summary of the method: as §1

[10] = tested on: Saccharomyces cerevisiae BY4741 SeMeCo community; experiment: z-score of subpopulation abundance vs DMSO median, subpopulation auxotrophic for HL; higher = larger share of this subpopulation than in DMSO controls; details: 10 µM; 24 h; SM minimal medium; subpopulation (auxotrophy): HL
Summary of the method: as §1

[11] = tested on: Saccharomyces cerevisiae BY4741 SeMeCo community; experiment: z-score of subpopulation abundance vs DMSO median, subpopulation auxotrophic for HLU; higher = larger share of this subpopulation than in DMSO controls; details: 10 µM; 24 h; SM minimal medium; subpopulation (auxotrophy): HLU
Summary of the method: as §1

[12] = tested on: Saccharomyces cerevisiae BY4741 SeMeCo community; experiment: z-score of subpopulation abundance vs DMSO median, subpopulation auxotrophic for HLM; higher = larger share of this subpopulation than in DMSO controls; details: 10 µM; 24 h; SM minimal medium; subpopulation (auxotrophy): HLM
Summary of the method: as §1

[13] = tested on: Saccharomyces cerevisiae BY4741 SeMeCo community; experiment: z-score of subpopulation abundance vs DMSO median, subpopulation auxotrophic for HUM; higher = larger share of this subpopulation than in DMSO controls; details: 10 µM; 24 h; SM minimal medium; subpopulation (auxotrophy): HUM
Summary of the method: as §1

[14] = tested on: Saccharomyces cerevisiae BY4741 SeMeCo community; experiment: z-score of subpopulation abundance vs DMSO median, subpopulation auxotrophic for LUM; higher = larger share of this subpopulation than in DMSO controls; details: 10 µM; 24 h; SM minimal medium; subpopulation (auxotrophy): LUM
Summary of the method: as §1

[15] = tested on: Saccharomyces cerevisiae BY4741 SeMeCo community; experiment: mean cell size (pixel area) (pixels); higher = larger cells; details: 10 µM; 24 h; SM minimal medium
Summary of the method: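 A four-plasmid fluorescent Saccharomyces cerevisiae BY4741 community was tested; each plasmid complements one auxotrophy and carries a fluorescent marker. An overnight preculture at OD600 = 1.0 was diluted to OD600 = 0.3, and 70 µl was added to 384-well plates acoustically predosed with drug (final 10 µM) in SM medium for 24 h. Cells were fixed with paraformaldehyde and imaged by automated confocal microscopy, with analysis in Harmony. Mean cell pixel area per well is averaged over 3 replicates. Same SeMeCo high-content imaging drug screen: Selleck FDA-approved drugs at 10 µM, 24 h in SM medium, 384-well plates, 3 replicates.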

[16] = tested on: Saccharomyces cerevisiae BY4741 SeMeCo community; experiment: z-score of subpopulation abundance vs DMSO median, subpopulation auxotrophic for HLUM; higher = larger share of this subpopulation than in DMSO controls; details: 10 µM; 24 h; SM minimal medium; subpopulation (auxotrophy): HLUM
Summary of the method: as §1

Row | SMILES | z-score of prototroph abundance [1] | z-score of subpopulation abundance [2] | z-score of subpopulation abundance [3] | z-score of subpopulation abundance [4] | z-score of subpopulation abundance [5] | z-score of subpopulation abundance [6] | z-score of subpopulation abundance [7] | z-score of subpopulation abundance [8] | z-score of subpopulation abundance [9] | z-score of subpopulation abundance [10] | z-score of subpopulation abundance [11] | z-score of subpopulation abundance [12] | z-score of subpopulation abundance [13] | z-score of subpopulation abundance [14] | mean cell size [15] | z-score of subpopulation abundance [16]
1 | O=C(O)CCC(=O)OC[C@@H](NC(=O)C(Cl)Cl)[C@H](O)c1ccc([N+](=O)[O-])cc1 [Chloramphenicol sodium succinate] | -0.62 | 0.71 | -0.91 | 0.42 | 0.45 | 1.25 | 0.94 | -1.04 | -0.25 | 1.46 | 1.48 | 0.81 | 0.13 | 1.21 | – | –
2 | O=C(O[C@@H]1C[C@@H]2C[C@H]3C[C@H](C1)N2CC3=O)c1c[nH]c2ccccc12 [Dolasetron Mesylate] | -0.86 | 0.81 | 0.89 | -0.55 | 1.19 | 0.31 | – | 0.7 | 1.07 | 0 | 0.01 | 0.35 | 0.41 | – | 12.18 ± 0.11 | -0.07
3 | NS(=O)(=O)Cc1noc2ccccc12 [Zonisamide] | -0.82 | 0.41 | – | 0.46 | 0.73 | 1.13 | – | – | -0.04 | 0.85 | 1.02 | 1.38 | 0.45 | 1.7 | 12.4 ± 0.24 | 1.75
4 | Cn1cc(C(=O)[C@@H]2CCc3[nH]cnc3C2)c2ccccc21 [Ramosetron Hydrochloride] | -0.53 | 0.56 | 0.51 | -0.29 | 0.85 | 0.12 | 0.78 | -0.53 | – | -0.22 | 0.86 | 1.18 | -0.01 | 0.32 | 12.6 ± 0.16 | –
5 | Nc1ccc(S(=O)(=O)NC(=O)c2ccccc2)cc1 [Sulfabenzamide] | 0.8 | -0.05 | -0.51 | -0.19 | -0.03 | -0.72 | -0.23 | -0.03 | -1.04 | – | 0.61 | 0.11 | – | -0.19 | 12.5 ± 0.4 | 0.15
6 | Cc1ccc(C(=O)C(C)CN2CCCCC2)cc1 (configuration not stated) [Tolperisone HCl] | 1.01 | 0.72 | -0.15 | -0.79 | -0.75 | -0.14 | -0.34 | -0.2 | – | -0.34 | -0.71 | -0.48 | -0.56 | -0.71 | 12.6 ± 0.14 | -0.57
7 | Cc1nccn1CC1CCc2c(c3ccccc3n2C)C1=O (configuration not stated) [Ondansetron Hydrochloride Dihydrate] | – | 0.38 | 1.06 | -0.54 | -0.34 | -0.17 | -0.61 | 0.2 | 0.75 | -0.09 | -0.6 | -0.48 | 0.55 | -0.16 | 12.3 ± 0.24 | -0.23
8 | CN1C2CCCC1CC(NC(=O)c1nn(C)c3ccccc13)C2 (configuration not stated) [Granisetron HCl] | -0.01 | -0.02 | -1.1 | 1.08 | -0.06 | 0.45 | 0.45 | -0.52 | -0.36 | – | 0.66 | -0.26 | – | 0.06 | 11.8 ± 0.16 | -0.37
9 | O=C(O)c1ccccc1C(=O)Nc1ccc(S(=O)(=O)Nc2nccs2)cc1 [Phthalylsulfathiazole] | -0.99 | 1.08 | – | -0.26 | -0.05 | 0.02 | 0.77 | 1.23 | 1.23 | -0.66 | 0.04 | -0.76 | 0.99 | -0.13 | 12 ± 0.48 | –
10 | CN1CCCN=C1/C=C/c1cccs1 [Pyrantel Pamoate] | 0.2 | 1.45 | 0.04 | 1.26 | -0.11 | -0.65 | – | 0.04 | -1.25 | -0.22 | 0.47 | 0.61 | -0.34 | -0.44 | 12.8 ± 0.19 | –
11 | Cc1c(C)c2c(c(C)c1O)CCC(C)(CCCC(C)CCCC(C)CCCC(C)C)O2 (configuration not stated) [Vitamin E] | – | -0.6 | 0.13 | -0.89 | -0.31 | -0.64 | – | 0.51 | -0.04 | -1.01 | -1.19 | -1.72 | -0.31 | -0.41 | – | –
12 | CC(=O)O[C@H]1C[C@@]2(C)[C@@H](C[C@@H](O)[C@H]3[C@@]4(C)CC[C@@H](O)[C@@H](C)[C@@H]4CC[C@@]32C)/C1=C(\CCC=C(C)C)C(=O)O [Fusidate Sodium] | -0.65 | 0 | 0.34 | 1.44 | 0.21 | -0.02 | – | 2 | -0.27 | 1.13 | 1.2 | 1.04 | 1.17 | -0.25 | 12.64 ± 0.067 | -0.08
13 | NC1CCN(c2nc3c(cc2F)c(=O)c(C(=O)O)cn3-c2ccc(F)cc2F)C1 (configuration not stated) [Tosufloxacin p-Toluenesulfonate Hydrate] | 0.74 | -0.77 | -0.39 | 0.41 | -0.88 | -0.53 | -0.46 | -0.62 | -0.74 | – | 0.67 | -0.56 | – | -0.71 | 12.3 ± 0.29 | -0.36
14 | CC1=C(C(=O)O)N2C(=O)[C@@H](NC(=O)[C@H](N)C3=CCC=CC3)[C@H]2SC1 [Cephradine monohydrate] | 0.03 | -0.02 | 1.31 | -0.1 | 0.27 | -0.77 | -0.39 | 0.11 | 0.58 | -0.62 | -0.12 | 0.11 | – | -0.79 | 11.9 ± 0.16 | 0.01
